Laboratory results taken from PubChem BioAssay (NCATS).
Inconclusive results are not listed. Calls of active or inactive are those of the source. The call rests on the fitted dose curve; in most records, active means well fitted curve in the direction sought with a large enough effect; inconclusive means small, poorly fitted or top-dose-only effect, or another doubt; inactive means no such curve, though single readings can be large; an effect the other way counts as inactive or inconclusive.

Tests used:
[1] = qHTS of pediatric cancer cell lines to identify multiple opportunities for drug repurposing: Primary screen for U-2 OS cells (AID 1347096); further: nearly all actives have a fitted effect of over 50% in size
Procedure, shortened: (§1)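 Cells (500-1,000/well) in growth media were settled 5 h at 37 degrees C, then given compounds for 48 h. Viability was read as CellTiter-Glo luminescence. Primary runs used MIPE at 11 points (0.78 nM-46 µM) and NPC at 8 points (0.59 nM-46 µM); follow-ups used 11 points.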

[2] = qHTS of pediatric cancer cell lines to identify multiple opportunities for drug repurposing: Primary screen for SK-N-SH cells (AID 1347098); further: nearly all actives have a fitted effect of over 65% in size; further: potency means the concentration at half of the fitted maximal effect
Procedure, shortened: (§2)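 Cells (500-1,000/well) rested 5 h, then received compounds for 48 h; metabolically active cells were measured by CellTiter-Glo luminescence. Final concentrations spanned up to 46 µM (MIPE, 11-point) or 0.59 nM-46 µM (NPC, 8-point) in primary screens, 11-point in follow-ups.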

[3] = qHTS of pediatric cancer cell lines to identify multiple opportunities for drug repurposing: Primary screen for BT-12 cells (AID 1347101); further: nearly all actives have a fitted effect of over 25% in size; further: potency means the concentration at half of the fitted maximal effect
Procedure, shortened: as §2

[4] = qHTS of pediatric cancer cell lines to identify multiple opportunities for drug repurposing: Primary screen for Rh18 cells (AID 1347102); further: nearly all actives have a fitted effect of over 65% in size; further: potency means the concentration at half of the fitted maximal effect
Procedure, shortened: as §1

[5] = qHTS of pediatric cancer cell lines to identify multiple opportunities for drug repurposing: Primary screen for RD cells (AID 1347104); further: nearly all actives have a fitted effect of over 55% in size; further: potency means the concentration at half of the fitted maximal effect
Procedure, shortened: (§3)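 Phenotypic viability qHTS, 48 h compound exposure, CellTiter-Glo luminescence read-out; multi-concentration dosing so that potency and efficacy derive directly from the primary screen's curves.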

[6] = qHTS of pediatric cancer cell lines to identify multiple opportunities for drug repurposing: Primary screen for MG 63 (6-TG R) cells (AID 1347105); further: nearly all actives have a fitted effect of over 50% in size; further: potency means the concentration at half of the fitted maximal effect
Procedure, shortened: as §3

[7] = qHTS of pediatric cancer cell lines to identify multiple opportunities for drug repurposing: Primary screen for control Hh wild type fibroblast cells (AID 1347106);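 further: series mostly up to about 46 µM; a drop in luminescence marks cytotoxicity and a rise apparent proliferation; nearly all actives have a fitted effect of over 55% in size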
Procedure, shortened: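 Viability after 48 h compound treatment at 37C, 500-1,000 cells/well, read as ATP luminescence with CellTiter-Glo. Primary screens used 11-point (MIPE, 0.78 nM-46 µM) or 8-point (NPC, 0.59 nM-46 µM) final concentrations; follow-up screens used 11-point dilutions.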

[8] = qHTS of pediatric cancer cell lines to identify multiple opportunities for drug repurposing: Primary screen for Rh41 cells (AID 1347108); further: nearly all actives have a fitted effect of over 70% in size; further: potency means the concentration at half of the fitted maximal effect
Procedure, shortened: as §3

[9] = qHTS of pediatric cancer cell lines to identify multiple opportunities for drug repurposing: Primary screen for Rh30 cells (AID 1347107); further: nearly all actives have a fitted effect of over 75% in size; further: potency means the concentration at half of the fitted maximal effect
Procedure, shortened: as §1

[10] = qHTS of pediatric cancer cell lines to identify multiple opportunities for drug repurposing: Primary screen for NB1643 cells (AID 1347099); further: nearly all actives have a fitted effect of over 50% in size; further: potency means the concentration at half of the fitted maximal effect
Procedure, shortened: as §3

[11] = qHTS of pediatric cancer cell lines to identify multiple opportunities for drug repurposing: Confirmatory screen for NB1643 cells (AID 1347109); further: nearly all actives have a fitted effect of over 45% in size; further: potency means the concentration at half of the fitted maximal effect
Procedure, shortened: as §1

[12] = qHTS of pediatric cancer cell lines to identify multiple opportunities for drug repurposing: Confirmatory screen for A673 cells (AID 1347110);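 further: potency means the concentration at half of the fitted maximal effect; cells exposed to compound for 48 h before the viability read; nearly all actives have a fitted effect of over 65% in size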
Procedure, shortened: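 A673 cells seeded at 500-1,000 cells/well, rested 5 h, then dosed; primary MIPE 11-point (0.78 nM to 46 µM), NPC (0.59 nM to 46 µM); confirmatory 11-point. CellTiter-Glo luminescence after 48 h.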

[13] = qHTS of pediatric cancer cell lines to identify multiple opportunities for drug repurposing: Confirmatory screen for SK-N-MC cells (AID 1347111);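 further: potency means the concentration at half of the fitted maximal effect; cells exposed to compound for 48 h before the readout; nearly all actives have a fitted effect of over 70% in size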
Procedure, shortened: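 Metabolically active cells were quantified by ATP-dependent luminescence (CellTiter-Glo, 15 min at room temperature) following 48 h treatment. Cells had been plated at 500-1,000 per well and settled for 5 h beforehand.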

[14] = qHTS of pediatric cancer cell lines to identify multiple opportunities for drug repurposing: Confirmatory screen for BT-12 cells (AID 1347112); further: nearly all actives have a fitted effect of over 55% in size; further: potency means the concentration at half of the fitted maximal effect
Procedure, shortened: as §1

[15] = qHTS of pediatric cancer cell lines to identify multiple opportunities for drug repurposing: Confirmatory screen for LAN-5 cells (AID 1347113); further: nearly all actives have a fitted effect of over 65% in size; further: potency means the concentration at half of the fitted maximal effect
Procedure, shortened: as §1

[16] = qHTS of pediatric cancer cell lines to identify multiple opportunities for drug repurposing: Confirmatory screen for DAOY cells (AID 1347114); further: nearly all actives have a fitted effect of over 65% in size; further: potency means the concentration at half of the fitted maximal effect
Procedure, shortened: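 Viability measured as metabolically active cells via CellTiter-Glo luminescence following 48 hours of compound exposure, 11-point dilutions in confirmatory testing. 500-1,000 cells/well plated 5 hours before dosing; controls were DMSO and 2.3 µM bortezomib.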

[17] = qHTS of pediatric cancer cell lines to identify multiple opportunities for drug repurposing: Primary screen for OHS-50 cells (AID 1347103); further: potency means the concentration at half of the fitted maximal effect; nearly all actives have a fitted effect of over 40% in size
Procedure, shortened: as §2

[18] = qHTS of pediatric cancer cell lines to identify multiple opportunities for drug repurposing: Confirmatory screen for NB-EBc1 cells (AID 1347115);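 further: cells exposed to compound for 48 h before the viability read; nearly all actives have a fitted effect of over 45% in size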; further: potency means the concentration at half of the fitted maximal effect
Procedure, shortened: as §1

[19] = qHTS of pediatric cancer cell lines to identify multiple opportunities for drug repurposing: Primary screen for Saos-2 cells (AID 1347097); further: potency means the concentration at half of the fitted maximal effect; nearly all actives have a fitted effect of over 40% in size
Procedure, shortened: as §3

[20] = qHTS of pediatric cancer cell lines to identify multiple opportunities for drug repurposing: Primary screen for LAN-5 cells (AID 1347100); further: potency means the concentration at half of the fitted maximal effect
Procedure, shortened: as §1

Measured: Potency

CCc1cc2c(cc1N1CCC(N3CCOCC3)CC1)C(C)(C)c1[nH]c3cc(C#N)ccc3c1C2=O
inactive: [1] | [2] | [3] | [4] | [5] | [6] | [7] | [8]

C[C@]12CC[C@H](O)CC1=CCC1C2CC[C@]2(C)C(n3cnc4ccccc43)=CCC12 (some centres not stated)
inactive: [1] | [3] | [4] | [5] | [6] | [9]

Cc1nc2ccc(CN(C)c3ccc(C(=O)N[C@@H](CCC(=O)O)C(=O)O)s3)cc2c(=O)[nH]1
active: [12] 82.7 nM | [13] 18.5 nM
inactive: [1] | [10] | [4] | [7] | [9] | [8] | [11] | [14] | [15] | [16]

CC(C)c1nn(-c2c(Cl)cccc2Cl)c2nc(Cc3ccc(OCCO)cc3)[nH]c(=O)c12
inactive: [1] | [9] | [11] | [18]
active: [3] 54.4 nM | [17] 54.4 nM | [5] 132 nM | [8] 372 nM | [12] 131 nM | [13] 117 nM | [14] 82.7 nM | [15] 41.4 nM | [16] 208 nM

Nc1ncnc2c1c(-c1cccc(OCc3ccccc3)c1)cn2C1CC(CN2CCCC2)C1 (configuration not stated)
active: [19] 743 nM | [2] 21500 nM | [10] 4180 nM | [20] 1320 nM | [3] 27300 nM | [4] 18700 nM | [17] 432 nM | [5] 5260 nM | [6] 18700 nM | [8] 1870 nM

CC(C)(O)c1cc2nc(-c3cnc(N)nc3)nc(N3CCOCC3)c2s1
active: [19] 235 nM | [2] 8570 nM | [10] 187 nM | [20] 372 nM | [4] 372 nM | [5] 209 nM | [6] 46.9 nM | [9] 5260 nM | [8] 372 nM | [11] 1470 nM | [12] 1850 nM | [13] 1170 nM | [15] 737 nM

O=C(NC1CCNCC1)c1[nH]ncc1NC(=O)c1c(Cl)cccc1Cl
active: [19] 1660 nM | [2] 1710 nM | [3] 1930 nM | [17] 968 nM | [6] 3720 nM | [8] 743 nM | [12] 414 nM | [13] 3020 nM | [14] 3020 nM | [16] 1170 nM

COC(=O)c1ccc2c(C(=Nc3ccc(N(C)C(=O)CN4CCN(C)CC4)cc3)c3ccccc3)c(O)[nH]c2c1
inactive: [14] | [18]
active: [19] 9350 nM | [2] 6070 nM | [10] 2350 nM | [20] 2350 nM | [17] 5440 nM | [8] 18700 nM | [11] 16500 nM | [13] 18500 nM | [15] 18500 nM | [16] 26100 nM

Cc1c(NC(=O)OC[C@@H]2COCCN2)cn2ncnc(Nc3ccc4c(cnn4Cc4cccc(F)c4)c3)c12
active: [20] 20900 nM | [3] 24300 nM | [6] 187 nM | [12] 18500 nM | [14] 26100 nM | [16] 20800 nM
inactive: [7] | [11] | [18]

COc1ccc(F)c(F)c1C(=O)c1cnc(NC2CCN(S(C)(=O)=O)CC2)nc1N
active: [19] 2350 nM | [2] 2710 nM | [3] 3430 nM | [5] 5260 nM | [8] 7430 nM | [12] 2930 nM | [13] 1310 nM | [14] 3690 nM | [16] 8270 nM
inactive: [9] | [18]

C[C@@H]1COC(Nc2ccc3ncnc(Nc4ccc(OCc5nccs5)c(Cl)c4)c3c2)=N1
active: [19] 29600 nM | [10] 4690 nM | [20] 16600 nM | [3] 24300 nM | [17] 21700 nM | [5] 14800 nM

CC1(O)CC(c2nc(-c3ccc4ccc(-c5ccccc5)nc4c3)c3c(N)nccn23)C1 (configuration not stated)
active: [19] 935 nM | [10] 2090 nM | [20] 418 nM | [3] 17200 nM | [17] 544 nM | [5] 590 nM | [8] 935 nM
inactive: [7]

Cn1c(=O)n(-c2ccc(C(C)(C)C#N)cc2)c2c3cc(-c4cnc5ccccc5c4)ccc3ncc21
active: [19] 235 nM | [20] 1660 nM | [4] 209 nM | [17] 109 nM | [5] 332 nM | [6] 14.8 nM | [8] 132 nM | [12] 2610 nM | [13] 2330 nM | [15] 2080 nM | [18] 7370 nM
inactive: [10]

Cc1cn2c(-c3cn[nH]c3)cnc2c(Nc2ccc(C(=O)N3CCNCC3)cc2F)n1
active: [2] 24100 nM | [10] 18700 nM | [20] 16600 nM | [4] 16600 nM | [17] 13700 nM | [5] 16600 nM | [8] 18700 nM | [11] 9270 nM | [12] 8270 nM | [13] 26100 nM | [15] 13100 nM
inactive: [18]
